# Only some compounds are listed: those with a hit (about 6.7% of all), similar ones and a draw of the others.
# Pf Dd2 growth: P. falciparum Dd2 growth inhibitors, primary screen, SYBR Green fluorescence, single dose replicates. 72 h; hits give low values. activity change, % at 10 µM. hit rate 2.3% among 94,000. AID 1159554, 2015; in the data active = activity change below about -80%; inconclusive = no clear call, values can overlap the other calls
# T cruzi growth-1: T. cruzi intracellular proliferation inhibitors, primary screen, cell-based, beta-gal Tulahuen parasites, NIH3T3 host, luminescence; T. cruzi beta-gal in NIH3T3, GalScreen luminescence, 90 h; inhibition, % at 8.34 µM; hit rate 5.9% among 77,000; AID 624255, 2012;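 active = mean inhibition above about 93%, with at least 55% of replicates each passing it, limit read from the data, passing the limit was not always enough; inconclusive = only one of those two conditions holds; inactive = neither condition holds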
# C diff growth: C. difficile growth inhibitors, primary screen, HTS; Clostridium difficile clinical isolate growth, OD600, 24 h; hits give low values; growth activity, negative = inhibition, % at 16 µg/mL (by protocol); hit rate 0.25% among 86,000;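 active = mean growth activity at or below -80% and every replicate also at or below -80%; inconclusive = mean at or below -80% but some replicate above -80%; inactive = mean growth activity above -80%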;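 note: 0% = DMSO wells and -100% = levofloxacin 16 µg/mL wells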
# T cruzi growth-2: T. cruzi intracellular proliferation inhibitors, confirmation, cell-based, NIH3T3 host, beta-gal parasite, luminescence, cherry-pick. hit rate 72% among 5,600. inhibition, % at 8.35 µM. shares compounds with T cruzi growth-1. T. cruzi beta-gal in NIH3T3, GalScreen luminescence, 90 h. AID 651739, 2012;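 active = mean replicate inhibition above about 95% and at least 55% of replicates individually reaching it, limit read from the data; inconclusive = only one of the two criteria is met; inactive = neither criterion is met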
# T cruzi growth-3: inhibitors of intracellular T. cruzi replication, confirmation, NIH3T3 host cells, beta-gal parasites, cherry-pick, set 2. shares compounds with T cruzi growth-1. T. cruzi beta-gal in NIH3T3, GalScreen luminescence, 90 h. inhibition, % at 2.09 µM. hit rate 21% among 5,600. AID 651740, 2012;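 active = mean inhibition above about 95%, with at least 55% of replicates also reaching it, limit read from the data; inconclusive = meets just one of the two conditions; inactive = meets neither condition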;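 note: plate controls were neutral control median for no effect and positive control median for full effect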
# 3T3 cytotox: cytotoxicity in mouse NIH/3T3 fibroblasts, confirmation, cytotoxicity control for T. cruzi proliferation inhibitor project, cell-based, cherry-pick, single point; shares compounds with T cruzi growth-1; NIH/3T3 viability, CellTiter-Glo ATP luminescence, 90 h; cytotoxicity (signal decrease), % at 8.35 µM; hit rate 14% among 5,600; AID 651742, 2012;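 active = mean signal decrease across replicates above about 35% based on untreated-well scatter, with enough replicates individually passing, limit read from the data; inconclusive = no rule stated though some were filed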;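 note: 0% = median of neutral control wells and 100% = median of positive control wells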
# NIH3T3 tox 2: NIH/3T3 fibroblast cytotoxicity, confirmation, cytotoxicity control, cell-based, cherry-pick, single point, set 2. shares compounds with T cruzi growth-1. NIH/3T3 viability, CellTiter-Glo ATP luminescence, 90 h. inhibition, % at 24.9 µM. hit rate 56% among 5,600;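 active = mean loss of cell viability signal at or above a set limit, and enough replicates individually reaching it; inconclusive = meets only the mean limit or only the replicate share; inactive = meets neither condition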;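 note: 0% = median of neutral control wells and 100% = median of positive control wells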
# * hit, by the source's call; ? = inconclusive; nt = no result shown.
SMILES,Pf Dd2 growth,T cruzi growth-1,C diff growth,T cruzi growth-2,T cruzi growth-3,3T3 cytotox,NIH3T3 tox 2
C[C@H](NC(=O)C[C@@H]1C[C@H]2c3cc(NC(=O)Nc4ccc(C(F)(F)F)cc4)ccc3O[C@H]2[C@@H](CO)O1)c1ccccc1,5,58,13,nt,nt,nt,nt
CN1c2ccc(-c3ccccc3)cc2[C@H]2[C@H](CCN2C(=O)c2ccncc2)[C@H]1CO,14,103*,-9,107*,48,18,11
Cc1ccc(S(=O)(=O)N2C[C@@H](O)COC[C@@H]3O[C@@H](CC(=O)N[C@@H]4CCN(Cc5ccccc5)C4)CC[C@H]32)cc1,-9,63,nt,nt,nt,nt,nt
CC(C)C#Cc1ccc2c(c1)O[C@H](CN(C)Cc1ccccn1)[C@@H](C)CN([C@H](C)CO)S2(=O)=O,-72,?,29,102*,74,65*,54*
CS(=O)(=O)N1CC2(C1)[C@H](c1ccccc1)[C@H](CO)N2CCC(F)(F)F,2,nt,-2,nt,nt,nt,nt
CC(C)C#Cc1cnc2c(c1)C(=O)N([C@H](C)CO)C[C@H](C)[C@H](CN(C)C(=O)Nc1ccc(F)cc1)O2,-18,116*,14,-51,28,15,86*
Cc1cccc(-c2ccc([C@H]3[C@H](CO)N4CCCCN(Cc5cccnc5)C[C@@H]34)cc2)c1,-64,104*,3,106*,68,22,101*
CCCC#Cc1cnc2c(c1)C(=O)N([C@H](C)CO)C[C@H](C)[C@H](CN(C)C(=O)Nc1ccccc1F)O2,-8,39,0,nt,nt,nt,nt
CC(C)NC(=O)Nc1ccc2c(c1)C(=O)N([C@@H](C)CO)C[C@@H](C)[C@@H](CN(C)C(=O)Cc1ccccc1)OCCCC[C@H](C)O2,-6,4,-2,nt,nt,nt,nt
O=C(C[C@H]1C[C@@H]2c3cc(NC(=O)c4ccc5c(c4)OCO5)ccc3O[C@@H]2[C@@H](CO)O1)NCc1cccc(F)c1,16,50,0,nt,nt,nt,nt
C[C@@H]1CN([C@H](C)CO)S(=O)(=O)c2ccc(C#CCN(C)C)cc2O[C@@H]1CN(C)Cc1cccnc1,-20,75,2,nt,nt,nt,nt
Cc1noc(C)c1S(=O)(=O)N(C)C[C@@H]1OCCCC[C@@H](C)Oc2ccc(NC(=O)C3CCCCC3)cc2C(=O)N([C@@H](C)CO)C[C@H]1C,-55,3,3,nt,nt,nt,nt
CCCC(=O)N1CCC2(CC1)CN(C(=O)CN1CCOCC1)[C@@H](CO)c1c2c2ccc(OC)cc2n1C,28,nt,nt,nt,nt,nt,nt
C[C@@H]1CN([C@@H](C)CO)C(=O)c2cccc(NC(=O)Nc3ccc(C(F)(F)F)cc3)c2O[C@H]1CN(C)Cc1ccc(C(F)(F)F)cc1,35,55,18,nt,nt,nt,nt
CO[C@@H]1CN(C)C(=O)c2ccc(NC(=O)c3ccccn3)cc2OC[C@@H](C)N(C(=O)C2CCCC2)C[C@H]1C,nt,12,nt,nt,nt,nt,nt
CN(C)C(=O)c1cccc(-c2ccc([C@@H]3[C@@H](CO)N(C(=O)C4CCC4)[C@H]3C#N)cc2)c1,-5,101*,0,-25,4,-15,1
C[C@@H]1CN([C@@H](C)CO)S(=O)(=O)c2ccc(C#Cc3ccccc3F)cc2O[C@@H]1CN(C)C(=O)Cc1ccccc1,-51,120*,2,102*,99*,32,78*
OC[C@@H]1Nc2ccc(C#Cc3ccc(F)cc3)cc2[C@H]2[C@@H]1CCN2Cc1nccs1,-30,104*,nt,98*,105*,37*,105*
CCCC#Cc1ccc([C@@H]2[C@@H](CO)N3C(=O)CN(C(=O)CN4CCOCC4)C[C@@H]23)cc1,-3,nt,-9,nt,nt,nt,nt
CC(C)NC(=O)N1[C@H](C#N)[C@@H](c2ccccc2-c2ccc(F)cc2)[C@@H]1CO,-38,nt,1,nt,nt,nt,nt
O=C(Cc1ccccc1)N1CC[C@@H]2[C@@H](CO)Nc3ccc(-c4ccccc4F)cc3[C@@H]21,25,88,-1,nt,nt,nt,nt
C[C@H](CO)N1C[C@H](C)[C@H](CN(C)Cc2ccccc2)Oc2cc(C#Cc3ccccn3)ccc2S1(=O)=O,-78,107*,-5,109*,90,4,-7
C[C@H](CO)N1C[C@H](C)[C@H](CN(C)C(=O)Nc2ccccc2)Oc2c(NS(=O)(=O)c3cccs3)cccc2C1=O,7,6,-2,nt,nt,nt,nt
C[C@@H]1CCCCO[C@@H](CN(C)C(=O)Nc2cccc3ccccc23)[C@H](C)CN([C@@H](C)CO)C(=O)c2cc(NS(=O)(=O)c3cccs3)ccc2O1,-46,101*,9,107*,41,6,-20
O=C(C[C@@H]1C=C[C@H](NC(=O)Nc2ccccc2)[C@@H](CO)O1)NCc1cccc(F)c1,-1,?,-4,-12,-1,-37,-19
SMILES,Pf Dd2 growth,T cruzi growth-1,C diff growth,T cruzi growth-2,T cruzi growth-3,3T3 cytotox,NIH3T3 tox 2
C[C@H]1CN([C@@H](C)CO)C(=O)c2cccc(NC(=O)C3CCOCC3)c2O[C@@H]1CN(C)CC1CC1,-6,-2,0,nt,nt,nt,nt
Cc1ccccc1S(=O)(=O)N1[C@H](C#N)[C@@H](c2ccc(-c3ccccc3)cc2)[C@@H]1CO,-2,67,-11,nt,nt,nt,nt
C[C@H]1CN([C@@H](C)CO)C(=O)c2cccc(NS(=O)(=O)c3ccc(Cl)cc3)c2O[C@@H]1CN(C)S(=O)(=O)c1ccccc1,9,55,8,nt,nt,nt,nt
O=C(C[C@@H]1C[C@H]2c3cc(NC(=O)NC4CCCCC4)ccc3O[C@H]2[C@@H](CO)O1)NCc1ccccc1,-10,52,nt,nt,nt,nt,nt
O=C(NCC1CCCCC1)[C@H]1[C@H](CO)[C@H]2Cn3c(ccc(-c4ccc(F)cc4)c3=O)[C@@H]1N2,3,6,3,nt,nt,nt,nt
C[C@@H]1CN([C@@H](C)CO)S(=O)(=O)c2ccc(C3=CCCCC3)cc2O[C@@H]1CN(C)C(=O)Cc1ccncc1,-68,97*,-2,89,59,19,32*
COc1ccc(S(=O)(=O)N(C)C[C@@H]2OCCCC[C@H](C)Oc3ccc(NC(=O)Nc4ccc(F)cc4)cc3C(=O)N([C@H](C)CO)C[C@@H]2C)cc1,-30,115*,5,102*,57,-5,-7
COc1cccc(NC(=O)Nc2ccc3c(c2)C(=O)N(C)[C@H]2CC[C@@H](CC(=O)NCCc4ccccc4)O[C@H]2CO3)c1,nt,62,-1,nt,nt,nt,nt
